# Source: PubChem BioAssay (NCI)
# The panel holds about 83,000 compounds, 20% with a hit somewhere; the sample as a whole holds those more often.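 Plates (96-well) were seeded with cells, treated with compound at one concentration, and incubated for 48 hours before percent growth was determined.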 A number with no mark means an inactive call. Active and inactive are the calls of the source. How the source made its calls: active means growth percent below 10; inactive means the rest.
# Test system: HL-60(TB) leukemia
# Assay: NCI-60 one-dose screen, 48 h (100 = growth as untreated, 0 = no growth, -100 = all killed)
# Conditions: 10 µM unless noted
row,SMILES,growth
1,Cc1nc(O)cc(=O)[nH]1,97%
2,COC(=O)C(O)c1ccccc1 (configuration not stated),109%
3,COc1cccc2nc3n(c12)C(c1c(F)cccc1F)SC3 (configuration not stated),70.3%
4,C#CC[C@H](N)C(=O)O,99.9% [20 µM]
5,C#Cc1cccc(NC(=O)c2ccccc2NC(=O)C=C)c1,97.7% [8.25 µM]
6,Cc1cc(CSc2ccc(Cl)cc2)ccc1N,3.9% (active)
7,CCOC(=O)c1c(NC(=O)c2ccc(C(C)(C)C)cc2)sc2cc(O)ccc12,67%
8,COc1ccc(CCl)c(C)c1OC,99%
9,CCOc1cc(/C=N\NC(=O)C[N+](C)(C)C)ccc1O,87.7%
10,O=[N+]([O-])c1cnc(N2CCN(CC3CC3)CC2)nc1N1CCN(CC2CC2)CC1,99.2%
11,CCCCCCCCCCC(C[N+](C)(C)C/C=C/c1ccccc1)C(O)c1ccccc1 (configuration not stated),-48.9% (active)
12,COc1cc(/C=C/C(=O)/C=C(/C=C/c2ccc(OC(C)=O)c(OC)c2)OB(F)F)ccc1OC(C)=O,4.04% (active)
13,Cn1c(NCCc2ccc(O)c(O)c2)nc2c1c(=O)n(Cc1ccc(Cl)c(Cl)c1)c(=O)n2C,14.8%
14,CN1CCN(Cc2ccc(NC(=O)c3cc(C#Cc4cnc(N)c5ncccc45)n(C)n3)cc2C(F)(F)F)CC1,107%
15,O=C(Nc1cc(Br)ccn1)c1cc2cc(Nc3nc(-c4ccccc4)nc4ccccc34)ccc2oc1=O,87.3%
16,CCCCCCCCCCCCCCCCN=C(CC(=O)O)C(=O)O,72.6%
17,Cn1cc(-c2ccc3ncc(-c4ccc(CC(=O)Nc5cc(C(C)(C)C)no5)cc4)nc3c2)cn1,40.4%
18,N#CC1C(=N)Cc2ccccc2-c2ccccc21 (configuration not stated),28.2%
19,CC(C)c1ccc(C(=O)Nc2nc3ccc(O)cc3s2)cc1,14.4%
20,COc1ccc(/C=C/C(=O)c2ccc(NC(=O)CSc3nnc(-c4cc(-c5ccccc5)nc5ccccc45)n3-c3ccccc3)cc2)cc1,95.9%
21,CC(C)(C)[C@H](OCc1cn([C@H]2C[C@@H](O)[C@@H](CO)O2)c(=O)[nH]c1=O)c1ccc(C#Cc2ccccc2)cc1[N+](=O)[O-],70.4%
22,COc1ccc(C2CC(=O)Nc3c2c(C)nn3-c2nc3ccccc3[nH]2)cc1OC (configuration not stated),31.9%
23,O=C(/C=C/c1ccccc1)c1cccs1,102%
24,COc1cccc(/C=C2\CCc3ccccc3C2=O)c1,63.2%
25,COc1cccc2nc(Nc3ccc(NC(=O)c4ccc5ncccc5c4)cc3)ccc12,91%
26,O=S(=O)(NCCNc1nccc(-c2c(-c3ccc(F)c(O)c3)nc3occn23)n1)c1ccccc1,63.6%
27,CCOC(=O)C(Cc1cc(I)c(O)c(I)c1)NC(=O)c1ccccc1 (configuration not stated),90.2%
